# Reference: PubChem BioAssay AID602332 (National Center for Advancing Translational Sciences (NCATS), 2012)
# Where “and” joins values, the source holds several entries; their conditions need not be identical. Identical values can stand only once. In all, about 420,000 compounds went through this assay and about 75 (0.02%) were called active. Calls come from the whole dose curve; as a rule, active = well fitted activation curve with a large enough effect; inconclusive = small, poorly fitted or top-dose-only effect; inactive = no such curve, though single readings can be large or run the other way. Many of the other results were omitted from the sample, so actives are more common in it than they were.
# Assay: qHTS for Inducers of the Endoplasmic Reticulum Stress Response (ERSR) in Human Glioma: qHTS; note: nearly all actives have a fitted effect of over 35% in size; for activation: % of control where 0% means no effect
# Settings: U87-MG GRP78 promoter luciferase reporter, 16 h; activation: stronger effect = higher value
# Source text: Primary protein unfolding takes place for many diseases, including diabetes and hypoxia, , and triggers a reaction in the cells called ER stress response (ERSR). ). ERSR is designed as a repair mechanism, but ultimately leads to cell death via apoptosis if conditions triggering protein unfolding persist (1). The molecular clue to ERSR activation is the enhancement of the expression of key molecular chaperones, including the glucose regulated protein (GRP) 78. GRP78 is the main sensor for protein folding and the main actuator of the ERSR.
# In a collaboration between the Southern Research Institute and the NIH Chemical Genomics Center, a cell based screen was developed that reliably uses GRP78 as a sensor to identify small molecules as inducers of ERSR. In resting conditions, GRP78 binds proteins and acts as a natural repressor. Once unfolded proteins are present in the ER, GRP78 releases some of the repressors and binds to the unfolded proteins. The release of the repressors executes the ERSR program. Using a human glioma cell line in a miniaturized, luminescent format, a high-throughput screen was developed to identify actuators of the ERSR.
# (1) Soboloff, J. and S. A. Berger (2002). "Sustained ER Ca2+ depletion suppresses protein synthesis and induces activation-enhanced cell death in mast cells." J Biol Chem 277(16): 13812-20.
# NIH Chemical Genomics Center [NCGC]
# NIH Molecular Libraries Probe Centers Network [MLPCN]
# Assay Submitter (PI): Maurizio Grimaldi, Southern Research Institute
# Stable transfected human glioma cell line, U87-MG, are dispensed at density 1000 cells/well into Greiner white solid bottom 1536-well assay plates. Compounds are transferred via Kalypsys pin tool equipped with 1536-pin array (10nl slotted pins, V&P Scientific, San Diego, CA). The assay plates will be incubated for 16 hours and developed by adding appropriate quantities of the Promega Bright Glo reagent. The plates will be incubated at room temperature for 10 minutes prior to being transferred into a ViewLux high-throughput CCD imager (PerkinElmer), wherein end-point measurements of luminescence are acquired.
# Potency is the fitted concentration of half-maximal effect.
Structure (SMILES),activation,Potency
COc1cc(C)c(CN2CCc3nnc(C(C)NC(=O)c4cccnc4)n3CC2)cc1C (stereo not drawn),-0.402% (inactive),–
Cc1c(O)cc2c(c1C)O[C@](C)(CCC[C@H](C)CCC[C@H](C)CCCC(C)C)CC2,-2.5% (inactive),–
O=C(c1cccc(F)c1)N1CCC2(CCCN(Cc3ccncc3)C2)CC1,-4.07% (inactive),–
Cc1cc(C)cc(CN2CCc3nnc(C(NS(C)(=O)=O)C(C)C)n3CC2)c1 (stereo not drawn),-4.09% (inactive),–
CO[C@H]1C[C@@H](O[C@@H]2[C@@H](C)O[C@@H](O[C@@H]3/C(C)=C/CC4C[C@@H](C[C@]5(C=C[C@@H](C)[C@H](C6CCCCC6)O5)O4)OC(=O)[C@@H]4C=C(C)[C@@H](O)[C@H]5OC/C(=C\C=C\[C@@H]3C)[C@]54O)C[C@H]2OC)O[C@@H](C)[C@@H]1O,-9.58% (inactive),–
C[C@@H]1O[C@@H](OC[C@H]2O[C@@H](Oc3cc(O)c4c(c3)O[C@H](c3ccc(O)c(O)c3)CC4=O)[C@H](O)[C@@H](O)[C@@H]2O)[C@H](O)[C@H](O)[C@H]1O,-3.44% (inactive),–
COC(=O)C(C(=O)OC)[C@@H]1CCCC(=O)C1,-5.46% (inactive),–
COc1ccnc(C[S@@](=O)[C@@H]2Nc3ccc(OC(F)F)cc3N2)c1OC,-1.51% (inactive),–
C[N+](C)(CCOc1ccccc1)Cc1cccs1 (tested in a mixture with another compound),-5.19% (inactive),–
CCC1(C2CCN(Cc3cccnc3)CC2)NC(=O)N(CC2COc3ccccc3O2)C1=O (stereo not drawn),-3.69% (inactive),–
Cc1cc(-c2ccnc(-n3ncc(C(=O)NCCc4ccncc4)c3C)n2)c(C)s1,-1.46% (inactive),–
C[C@@H]1CN(Cc2ccc3c(c2)CN(Cc2ccc(Oc4ncccn4)cc2)CCO3)C[C@H](C)O1,-2.33% (inactive),–
CC(CCC(=O)O)C1CCC2C3C(O)C[C@@H]4CC(O)CC[C@@]4(C)C3CC[C@@]12C (stereo partly drawn),-5.26% (inactive) and -4.28% (inactive),–
O=C(NCC1(N2CCCCC2)CCCCC1)c1ccc(NS(=O)(=O)c2ccc(F)cc2)cc1,-3.09% (inactive),–
COc1c(O)cc2oc(-c3ccc(O)c(O)c3)cc(=O)c2c1O,–,20 µM (active)
O=C(NCCN1CCOCC1)c1cnn(-c2nccc(-c3cccs3)n2)c1C1CC1,-4.37% (inactive),–
CC1(C)OC(C(O)(c2ccccc2)c2ccccc2)C(C(O)(c2ccccc2)c2ccccc2)O1 (stereo not drawn),-4.02% (inactive),–
Fc1ccc(Cl)cc1-c1nc(Nc2ccncc2)c2nccnc2n1,-1.14% (inactive),–
COC(=O)[C@@H]1CC[C@H](C)[C@@H](c2ccc(C)cc2)N1C(=O)c1ccc(/C=N\OC[C@@H](O)COCc2ccco2)cc1,3.64% (inactive),–
COc1ccccc1C(=O)N[C@@H]1c2ccccc2C2(CCN(Cc3nc(C(C)C)cs3)CC2)[C@H]1O,-7.22% (inactive),–
COCC1CCCN(Cc2ccc3c(c2)CN(C(=O)c2ccnn2C)CCO3)C1 (stereo not drawn),-2.07% (inactive),–
Cc1cc2oc(=O)cc(-c3ccccc3)c2c(C)c1/C=C/c1ccc(F)cc1,-1.4% (inactive),–
O=S(O)CNc1ccc(S(=O)(=O)c2ccc(NCS(=O)O)cc2)cc1,-4.53% (inactive),–
C=C1/C(=C\C=C2\CCCC3(C)C2CCC3C(C)/C=C/C(O)C2CC2)CC(O)CC1O (stereo not drawn),-9.49% (inactive),–

Structure (SMILES),activation,Potency
CCCNC(=O)OC[C@@H]1O[C@H](c2ccccc2)C=C[C@@H]1Oc1ccc(OC)cc1,-2.78% (inactive),–
CC(C)CN1CCc2nc(-c3ccccc3)c3c(c2C1)COC(C)C3 (stereo not drawn),-2.93% (inactive),–
COc1ccc(C(=O)N2CCC3(CCCN(C(c4ccccc4)c4ccccc4)C3)CC2)cc1,-2.87% (inactive),–
COc1ccc(-n2c(CNC(=O)c3cc(C(F)(F)F)ccc3Cl)nnc2SC)cc1,-6.93% (inactive),–
CN1CC(O)c2cc(N=NC(N)=O)c(O)cc21 (stereo not drawn),4.72% (inactive),–
C(=Nc1ccc(/C=C/c2ccnc3ccccc23)cc1)Nc1ccc(/C=C/c2ccnc3ccccc23)cc1,-10.1% (inactive),–
C=CCC1CCC(=O)N2CCCC12 (stereo not drawn),-2.78% (inactive),–
Cc1cccc(CNC(=O)c2cnn(-c3nccc(-c4ccccc4F)n3)c2C2CC2)n1,-2.43% (inactive),–
Cc1ccc(Cn2cnc3c(cnn3C(C)(C)C)c2=O)c(F)c1,-6.82% (inactive),–
CN(C)c1ccc(/C=C/c2sc3ccccc3[n+]2CCCCBr)cc1,-6.95% (inactive),–
Cc1cc(C(=O)NCC2Cc3cccc(-c4cncnc4)c3O2)c(C)o1 (stereo not drawn),-0.609% (inactive),–
CCOC(=O)N/N=C1/C[C@@H](O)[C@@H](O)[C@@H]2[C@@H]3C(=O)N(CC)C(=O)[C@H]3CC[C@H]12,-5.32% (inactive),–
COc1ccccc1-c1ccnc(-n2ncc(C(=O)NCCCN3CCOCC3)c2C)n1,-5.22% (inactive),–
Cc1cc[n+](C2CCCCC2)cc1,0.895% (inactive),–
CN(C)C(=O)[C@@H]1C[C@@H](Sc2nc3ccccc3[nH]2)CN1Cc1ccc(Cl)cc1,-3.23% (inactive),–
COCC(=O)Nc1cc(C(=O)N2CCCC(c3ccccc3)CC2)c2c(c1)nc(-c1ccncc1)n2C (stereo not drawn),1.99% (inactive),–
C=C(C)C1CC=C(CO)CC1 (stereo not drawn),-1.71% (inactive),–
CC1O[C@@H](Oc2c(-c3ccc(O)c(O)c3)oc3cc(O)cc(O)c3c2=O)C(O)C(O)C1O (stereo partly drawn),-2.63% (inactive),–
Cc1c(S(=O)(=O)O)oc2c1C(=O)C(=O)c1c-2ccc2c1CCCC2(C)C,-3.94% (inactive),–
CN(C)c1ccc(/C=C/c2sc3ccccc3[n+]2C)cc1,-8.55% (inactive),–
CC(=O)OCC1OC(C#CCCCc2ccccc2)C=CC1OC(C)=O (stereo not drawn),-2.84% (inactive) and 1.87% (inactive),–
COC(=O)[C@@H]1C[C@H](NC(=O)c2ccccc2C(F)(F)F)CN1Cc1cccc(O)c1,-4.69% (inactive),–
COCc1c(C(=O)NC2CCCCC2)cnn1-c1nccc(-c2ccccc2OC)n1,0.854% (inactive),–
COc1ccc(CN2CCOc3c(cc(-c4ncc(C(F)(F)F)cc4Cl)cc3OCC3CCCO3)C2)c(O)c1 (stereo not drawn),-0.626% (inactive),–
